Only some compounds are listed: those with a hit (about 11% of all), similar ones and a draw of the others.
Coupling enz: inhibits coupling enzyme system, counter-screen for aldolase hits. hit rate 0.67% among 290,000. activity change, negative = inhibition, % at 58.2 µM, hits read low. AID 2472. coupling enzyme system counterscreen, AmpLite Red fluorescence; in the data active = activity change below about -30%
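Counterscreen lacking aldolase: glyceraldehyde-3-phosphate coupling-enzyme reagent preincubated 10 min at RT with compound (at 57.5 uM final), then substrate/coupling system with AmpLite Red added; fluorescence read at 525/598 nm after 20 min RT.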
G9a block: blocks human histone lysine methyltransferase G9a; Q96KQ7; G9a H3K9 monomethylation, AlphaScreen, 2 h; Potency, µM (series often up to 102 µM), usual class: inhibitors; hit rate 8.8% among 350,000; AID 504332; also: nearly all actives have a fitted effect of over 75% in size
Target sequence (Q96KQ7 913-1193 limits assumed): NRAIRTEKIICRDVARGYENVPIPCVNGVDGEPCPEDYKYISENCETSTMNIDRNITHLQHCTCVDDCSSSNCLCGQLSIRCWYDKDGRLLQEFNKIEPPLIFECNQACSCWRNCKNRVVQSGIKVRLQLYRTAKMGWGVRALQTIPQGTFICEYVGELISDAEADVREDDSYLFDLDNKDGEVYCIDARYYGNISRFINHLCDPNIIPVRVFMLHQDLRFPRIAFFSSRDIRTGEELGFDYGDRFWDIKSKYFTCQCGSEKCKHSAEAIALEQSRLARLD
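Methyltransferase reactions run at room temperature for 2 h (20 nM enzyme, 500 nM biotin-H3K9 peptide, 20 uM SAM) after a 15 min compound preincubation; product detected by AlphaScreen beads and anti-H3K9me1 antibody.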
Tau ThT inhib: tau fibrillization inhibition (ThT binding); recombinant tau K18 P301L, heparin-induced fibrillization, ThT fluorescence; Potency, µM (titrated, usually from 57.4 µM), hits mostly inhibitors; hit rate 2.1% among 270,000; also: nearly all actives have a fitted effect of over 55% in size
Target sequence (P10636 561-689 P618L limits assumed): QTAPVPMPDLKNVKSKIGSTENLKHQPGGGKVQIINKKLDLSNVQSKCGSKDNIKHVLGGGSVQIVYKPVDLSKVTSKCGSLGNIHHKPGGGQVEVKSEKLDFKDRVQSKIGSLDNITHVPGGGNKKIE
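K18 P301L tau (15 uM + 0.24 uM Alexa 594-tagged), heparin 20 uM, NaOAc pH 7, 6 h 37 C; ThT 30 uM, 1 h RT, ex 450/em 510 nm.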
Tau fluor cs: counter-screen for tau fibril formation inhibitors. tau K18 P301L (four-repeat tau fragment) Alexa594 fluorescence, heparin fibrillization. Potency, µM (highest dose often 57.7 µM). hit rate 0.93% among 280,000; also: nearly all actives have a fitted effect of over 55% in size
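Human K18 P301L tau (15 uM unlabeled plus 0.24 uM Alexa 594-labeled, final) in 100 mM sodium acetate pH 7 was mixed with compound and 20 uM heparin and incubated 6 hr at 37 C.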
Tau FP inhib: inhibitors of human tau fibril formation | K18 P301L tau heparin fibrillization, Alexa594 FP, 6 h | Potency, µM (top dose mostly 57.7 µM), actives largely listed as inhibitors | hit rate 0.39% among 280,000 | AID 1468; also: nearly all actives have a fitted effect of over 55% in size
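Read-out: fluorescence polarization of Alexa 594-labeled tau (0.24 uM), 555 nm excitation, 632 nm emission. Mixtures held 15 uM unlabeled K18 P301L, compound and 20 uM heparin, pH 7 acetate buffer, incubated 6 hr at 37 C.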
Sfp inh: blocks B. subtilis Sfp PPTase activity | Q9F4F7 | Biochemical Sfp PPTase activity, qHTS | Potency, µM, usual class: inhibitors | hit rate 3.5% among 310,000 | AID 1490;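 also: the enzyme is Sfp with the accession as filed and its product quenches rhodamine fluorescence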
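Compounds were incubated with enzyme (final 15 nM) for 15 min at room temperature before substrate addition started the reaction. Fluorescence at 525 nm excitation, 598 nm emission was recorded immediately and after 30 minutes.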
Hits are given with their value; – = inactive; ? = inconclusive; · = no result given; ! = not confirmed by another sample; [ ] = another dose, or the depositor's remark. Unless noted, calls follow the shape of the dose curve; as a rule, active = well fitted curve in the direction sought with a large enough effect; inconclusive = small, poorly fitted or top-dose-only effect, or another doubt; inactive = no such curve, though single readings can be large; an effect the other way counts as inactive or inconclusive.

SMILES	Coupling enz	G9a block	Tau ThT inhib	Tau fluor cs	Tau FP inhib	Sfp inh
COc1ccccc1N1CCN(CC(=O)Nc2ccc3c(c2)OCCO3)CC1	–	7.1µM	–	–	–	–
COc1cc(/C=N/NC(=O)c2ccc(CSc3nncn3C)cc2)cc(OC)c1O	–	13µM	?	–	–	–
C[n+]1cc2c3c(ccc2c2ccc4cc5c(cc4c21)OCO5)OCO3	-43.5!	1.89µM	28.2µM	17.8µM[quencher]	?	8.91µM!
COCCCNC(=S)Nc1cccc2ncccc12	-33	?	–	–	–	–
Cn1c(N)c(C(=O)COC(=O)c2cc(C(F)(F)F)nc3ccccc23)c(=O)n(Cc2ccccc2)c1=O	–	?	?	?	?	–
NC(=O)CC[C@@H]1NC(=O)[C@H](CO)NC(=O)c2cc([N+](=O)[O-])cc(I)c2NCCC[C@@H](C(N)=O)NC(=O)[C@H](Cc2ccc(O)cc2)NC1=O	–	50µM	?	–	–	–
O=C(NN=C1CCCC1)c1ccccc1O	–	·	·	·	·	–
CCOC(=O)C(=CNc1cc(C(F)(F)F)ccc1N1CCOCC1)C(=O)OCC	–	–	–	–	–	–
Clc1cccc(OCCCn2ccnc2)c1	–	·	·	·	·	–
COc1ccc(S(=O)(=O)NCc2ccco2)cc1NC(=O)c1ccccc1	–	–	·	·	·	–
Cc1sc2ncnc(N3CCC(C(=O)N(C)CC(=O)Nc4ccc(Cl)c(C(F)(F)F)c4)CC3)c2c1C	·	–	·	·	·	·
Cc1ccccc1OCc1n[nH]c(=S)n1-c1ccccc1	–	10µM	–	–	–	–
CC1(C)CO[C@H](CC(=O)O)CN1	–	·	–	–	–	–
O=[N+]([O-])c1ccc(Cl)cc1N1CCCC1	–	·	–	–	–	–
N#CC1=C(SCC(=O)c2ccc(Cl)cc2)NC2=C(C(=O)CCC2)C1c1ccco1 (centres undefined)	–	?	?	?	–	45µM
CCN(CC)S(=O)(=O)c1ccc(C(=O)Nc2nc3c(Cl)cc(Cl)cc3s2)cc1	·	–	–	–	–	·
COc1ccc(C)cc1NC(=O)CCNS(=O)(=O)c1ccc2c(c1)CC(C)N2C(C)=O (centres undefined)	–	–	·	·	·	–
COc1ccc(Nc2ncnc3c2cnn3Cc2ccccc2)cc1	–	50.1µM	–	?	–	–
O=C1OC(c2ccc(F)cc2)=N/C1=C\C=C/c1ccccc1	–	–	·	·	·	–
O=C(NCCc1ccc(Cl)cc1)c1ccc2c(c1)N(Cc1ccc(F)cc1Cl)C(=O)CS2	·	–	–	–	?	·
CCOc1cc(/C=C(/C#N)C(=O)Nc2ccc(O)cc2)cc(Br)c1O	–	50µM	8.9µM	?	–	–
Cc1cc(C)c2nc(-c3ccccn3)cc(C(=O)Nc3ccc(S(=O)(=O)Nc4cc(C)on4)cc3)c2c1	·	–[0.501 µM]	–	–	–	?
O=C(c1cc2ccccc2oc1=O)N1CCN(c2ccc(F)cc2)CC1	·	–	–	–	–	·
C[C@@H](CCc1ccc(O)cc1)NCCc1ccc(O)c(O)c1	–	–[21.5 µM]	–	–	–	56µM!
O=C(Nc1cc(S(=O)(=O)N2CCOCC2)ccc1N1CCCCC1)c1cc(-c2ccccn2)nc2ccccc12	–	2.8µM	?	–	?	13µM
SMILES	Coupling enz	G9a block	Tau ThT inhib	Tau fluor cs	Tau FP inhib	Sfp inh
COc1ccc(NC(=S)N(CCCN2CCCC2)Cc2cccn2Cc2ccc(Cl)cc2)cc1Cl	–	28.2µM	?	?	–	79.4µM
Cc1cc(C)cc(C(=O)NC(CC(N)=O)c2ccc(N3CCC(Cc4ccccc4)CC3)c([N+](=O)[O-])c2)c1 (centres undefined)	–	50µM	·	·	·	–
COc1ccccc1OCC(=O)N/N=C/c1c(O)ccc2ccccc12	·	–	·	·	·	–
COc1ccc2[nH]c(C)c(CCNc3ccc(C(F)(F)F)cc3[N+](=O)[O-])c2c1	–	11.2µM	?	11.2µM[quencher]	?	–
N#Cc1nc(COc2ccccc2)oc1N1CCCCCC1	–	45µM	?	–	–	–
Nc1ccc(N2CCCCC2)cc1N1CCCCC1	–	2.5µM	?	?	?	32µM
O=C(NCCc1ccccc1)C(=O)NC1CCCCC1	–	–[12.7 µM]	–	–	–	–
COc1cc(NC(=O)C2CC2)c(OC)cc1NC(=O)CCC(=O)NC1CCN(Cc2ccccc2)CC1	–	40µM	–	–	–	–
O=C(Nc1cccc(Cl)c1)N1CC2CCCN2c2ccccc21 (centres undefined)	·	2.2µM	?	?	–	·
COc1ccc(NC(=O)c2cc(S(=O)(=O)N3CCCCC3)ccc2N2CCCCC2)cn1	-35	–	–	–	–	–
CC(C)c1ccc(NC(=O)Cn2c(=O)n(CCc3ccccc3)c(=O)c3ccccc32)cc1	·	–	–	–	?	·
CCOC(=O)c1ccc(NC(=S)NNC(=O)c2cc(-c3cccnc3)nc3ccccc23)cc1	·	–[12.7 µM]	·	·	·	–
O=[N+]([O-])c1cccc(C=Nc2cc3c(cc2Br)OCCO3)c1	–	50µM	–	–	–	–
CCCN(CCC)C(=O)CSc1nnc2cc(C)c3cc(C)cc(C)c3n12	·	2.5µM	–	–	–	·
O=C1C2CC=CCC2C(=O)N1c1ccc(N2CCN(c3ccccn3)CC2)c([N+](=O)[O-])c1 (centres undefined)	–	?	14.1µM	–	–	–
Cc1cccc(C(=O)NCCc2n[nH]c(=S)n2C)c1	–	11.2µM	?	–	–	?
Cc1c(Cl)cccc1NC(=O)Cn1cc(C(=O)C2CCCCC2)c2ccccc21	·	–	–	–	–	·
COCCCNC(=S)NNC(=S)Nc1ccc(F)cc1F	–	2.5µM	–	–	–	79µM
C=CCn1c(-c2ccc(=O)n(Cc3ccccc3)c2)n[nH]c1=S	–	18µM	–	–	–	–
S=C(NCCN1CCOCC1)N/N=C/c1c2ccccc2cc2ccccc12	–	–	–	?	–	–
Cc1ccc(CNC(=O)C(=O)NCC(c2cccnc2)N2CCN(c3ccccc3F)CC2)cc1 (centres undefined)	·	–	–	–	–	·
Cc1cccc(NC(=O)c2ccc3c(c2)OCCO3)c1	–	–	·	·	·	–
CC1CCC(NCCNC(=O)c2ccco2)CC1 (centres undefined)	–	35µM	·	·	·	–

Bioassay records as filed in PubChem.
